Structures are written as SMILES. The whole screen tested about 47,000 compounds, of which about 2,500 (5.3%) were called active. The entries come from a sample that favours actives as a whole. Unmarked numbers belong to inactive results. Cut-off read from the data, not from the text of the source: active = inhibition above about 30%; inactive = the rest.

For the test, the target named is Ubiquitin carboxyl-terminal hydrolase 30 (Homo sapiens) (UniProt Q70CQ3). Briefly: inhibitors of human USP30 deubiquitinase (AID 1645860). The following applies: purified USP30, Ub-rhodamine cleavage fluorescence; at 25 µM; stronger effect = higher value.
Ubiquitin carboxyl-terminal hydrolase 30 (Homo sapiens), sequence (Q70CQ3 whole entry, looked up): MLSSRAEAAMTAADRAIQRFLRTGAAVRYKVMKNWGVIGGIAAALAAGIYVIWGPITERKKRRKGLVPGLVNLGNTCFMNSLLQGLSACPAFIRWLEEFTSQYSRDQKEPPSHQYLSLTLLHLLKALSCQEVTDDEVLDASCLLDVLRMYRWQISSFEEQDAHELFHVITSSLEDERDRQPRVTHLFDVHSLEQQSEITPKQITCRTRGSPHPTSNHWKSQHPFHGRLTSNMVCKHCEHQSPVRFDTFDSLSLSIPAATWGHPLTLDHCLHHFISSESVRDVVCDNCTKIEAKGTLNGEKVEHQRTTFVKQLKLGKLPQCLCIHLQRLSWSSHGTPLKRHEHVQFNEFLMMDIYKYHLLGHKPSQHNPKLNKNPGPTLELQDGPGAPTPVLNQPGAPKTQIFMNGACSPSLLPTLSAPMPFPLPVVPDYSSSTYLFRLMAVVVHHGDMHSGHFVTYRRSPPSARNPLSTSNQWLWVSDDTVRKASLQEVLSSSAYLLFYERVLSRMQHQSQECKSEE
As for `Fc1cccc(Nc2nc(-c3ccncc3)nc3c2CCC3)c1`, the inhibition is 23.2%. The figure for `Cc1sc2nc(C3CC3)n(C3CCN(C(=O)C(C)C)CC3)c(=O)c2c1C` is 18.3%. Consider `c1ccc(-c2csc3ncnc(NC4CCCc5ccccc54)c23)cc1` (stereo not given), for which the inhibition was -52.1%. The result for `COc1cccc(O[C@@H]2C[C@@H](NC(=O)C3CCOCC3)[C@H](O)[C@H]2O)c1` reads 7.84%; that for `Clc1cc2nc(N3CCN(c4ccccn4)CC3)c3nncn3c2cc1Cl`, 36.4% (active). In the case of `COc1cccc(NC(=O)CSc2nc(-c3ccco3)nc3cc(=O)[nH]n23)c1`, the inhibition is -50.3%. Take `Cc1ccc(CNC(=O)CCC(=O)N2Cc3cccn3-c3ccccc32)cc1`: the inhibition was -82.9%. The result for `COc1cccc(C(=O)Nc2nccn(-c3cccc(F)c3)c2=O)c1` reads 0.051%; that for `COc1ccc(N2CCN(Cc3cc(=O)oc4cc(O)ccc34)CC2)cc1`, 8.3%. The figure for `O=c1ccc(-c2nc(-c3cnccn3)no2)cn1Cc1ccccc1C(F)(F)F` is 41.2% (active); for `COc1cccc(OCC(=O)N2CC(=O)Nc3ccccc32)c1` it is -14.6%; for `N#Cc1ccc(OC(=O)c2cc(S(=O)(=O)N3CCOCC3)c(Cl)cc2Cl)cc1` it is 1.53%.

`COc1cccc(C2C(C(=O)Nc3ccccc3C)=C(C)Nc3ncnn32)c1OCc1ccccc1` (stereo not given): the inhibition is -8.1%. The result for `CCn1cc(-c2ccnc3cc(C(=O)NC4CCOCC4)nn23)c(C)n1` reads -12.3%; that for `CN(c1ccccc1)c1nc(=O)n(CC(=O)Nc2ccc3c(c2)OCCO3)c2ccccc12`, 42.3% (active); that for `CCC(=O)Nc1ccc2c(c1)nc(CCN1CCN(c3ccccn3)CC1)n2C`, -16.8%.

For the molecule `CC(C)Cc1nc2sc3c(NCc4ccco4)ncnc3c2c2c1CCC2`, the inhibition is -21.1%. For `CC(C)(C)c1ccc(-c2nnc3n2-c2ccccc2SC3)cc1`, the inhibition is 56.7% (active). Consider `O=C(NCc1ccc2c(c1)OCO2)c1cc2c(s1)CS(=O)(=O)C2`, for which the inhibition is 34.4% (active).

As to `Cc1nc(N(C)C)cc(N2CCN(C(=O)Nc3ccc4c(c3)OCCO4)CC2)n1`, the inhibition is -13.9%. The figure for `O=C(c1nc(-c2cnccn2)no1)N1CCN(c2ccccc2F)CC1` is -11.4%. `CC(C)c1noc2ncc(-c3nnc(C4CC4)o3)cc12`: the inhibition is -9.16%. The figure for `CCCC(=O)Nc1nc2ccc(CCC(=O)NCc3ccc(F)cc3)cc2s1` is -10.2%. The result for `Cc1ccc2c(=O)cc(CN(C)Cc3ccc(F)cc3)[nH]c2c1C` reads -7.81%; that for `Cc1nc2cc3c(cc2n1CC(=O)NCCc1ccccc1)OCCO3`, -5.99%; that for `Cc1ccc(NC(=O)CCC(=O)N(c2ccccc2)c2ccccc2)cc1Cl`, 17.2%. The figure for `COc1ccc(C2(C(=O)Nc3cccnc3)CCOCC2)cc1` is -2.08%; for `O=C(Cn1cc(S(=O)(=O)Cc2ccccc2F)c2ccccc21)N1CCCCCC1` it is 3.16%. For `Cc1cccc(NC(=O)Cn2c(=O)n(Cc3nc(C)no3)c(=O)c3ccccc32)c1`, the inhibition is 14.7%.

As for `CNc1nc2c(c(=O)n1C)CN(S(=O)(=O)c1ccccc1)CC2`, the inhibition was 11.5%. The result for `CSCC[C@H](NC(=O)N1CCn2c1nc1ccccc12)C(=O)NCc1ccc2c(c1)OCO2` reads 43.3% (active); that for `COc1ccccc1NC(=O)NCc1cnn2ccccc12`, 14.1%; that for `O=C(Cn1c(-c2nc(-c3ccc(F)cc3)no2)cccc1=O)N1CCCC1`, 11.4%. Take `Cc1oc(-c2ccccc2)nc1C(=O)N(C)Cc1cccc(Cl)c1Cl`: the inhibition is -7.53%. The result for `COc1cc(O)ccc1CN1CCCC12Cc1ccccc1CNC2=O` (stereo not given) reads -28%; that for `Cc1cccc(CC(=O)Nc2c(C)nc3ccccn3c2=O)c1`, 7.29%. The figure for `Cc1ccc(-n2cc(-c3noc(C(=O)Nc4ccc(F)cc4C)n3)nn2)cc1` is 36.9% (active).

On to `Nn1c(SCC(=O)Nc2ccccc2F)nnc1-c1n[nH]c2c1CCC2`, for which the inhibition was -0.125%.

For `O=C(CCc1nnc2n(CCc3ccccc3)c(=O)c3ccccc3n12)NCCN1CCCC1`, the inhibition is 13.2%.

As to `Cc1ccc(NC(=O)Cc2sc(Nc3ccc(C)cc3)nc2O)cc1`, the inhibition was 53.6% (active). Take `CCOc1ccc(C(=O)C[n+]2cc(-c3ccccc3)n3c2CCC3)cc1`: the inhibition is 30.3% (active). In the case of `O=C(Nc1nnc(-c2cccc([N+](=O)[O-])c2)o1)C1CCN(S(=O)(=O)c2ccc3c(c2)CCC3)CC1`, the inhibition was 40.6% (active). The figure for `COc1cc(C)c(CN2CCC(c3cc(=O)[nH]c(C)n3)C2)cc1C` (stereo not given) is 8.61%. The result for `Cc1c(Cl)cccc1NC(=O)C[n+]1cc(-c2ccc(Cl)cc2)n2c1CCC2` reads 27.5%; that for `Cc1nn(-c2ccccc2)c(C)c1S(=O)(=O)N1CCN(c2ccccn2)CC1`, -17.2%; that for `CCCOc1ccc(CNC(=O)C2CCCN(c3nnc(N4CCCC4=O)s3)C2)cc1` (stereo not given), 5.69%. As to `O=C(NCCC(=O)N1CCC2(CC1)NCCc1[nH]cnc12)c1ccc(-c2ccccc2)cc1`, the inhibition is 0.531%.

As to `COc1ccc(CC(=O)Nc2ccc3c(c2)CN(C(=O)c2ccco2)CC3)cc1`, the inhibition was 19.1%. The figure for `O=C(NCc1ccccn1)C1CCCN(c2ccc(-c3ccccc3)nn2)C1` (stereo not given) is 23.1%; for `O=C(CN1C(=O)c2cccnc2Sc2ccccc21)Nc1ccc(F)cc1F` it is -96.8%.

As to `CC(CNC(=O)c1csc(C(=O)N2CCCC2)n1)c1ccccc1` (stereo not given), the inhibition was -12%.

With `CCC(=O)c1ccc(OCC(=O)Nc2ccc3c(c2)CCC3)cc1`, the inhibition was -0.468%. In the case of `O=C(Cn1cc(SCc2cccc(F)c2)c2ccccc21)N1CCCCCC1`, the inhibition was 35.3% (active). Consider `CCOc1ncccc1C(=O)OCC(=O)c1ccc2c(c1)-c1ccccc1C2`, for which the inhibition was -153%. The figure for `O=C(c1cc2occc2c(Nc2ccc(F)cc2)n1)N1CCN(C(=O)c2ccco2)CC1` is 32.6% (active); for `O=C(Cc1ccc(F)cc1)Nc1ccccc1Cc1ccccc1` it is 27.2%; for `O=C(CN1CCCC1c1ccc2c(c1)OCCCO2)NCCc1ccccc1F` (stereo not given) it is -52%. For the molecule `CCN1CCN(S(=O)(=O)c2ccc3c(c2)CC(C)N3C(=O)C2CC2)CC1` (stereo not given), the inhibition is 2.83%.

In the case of `O=C(C1CCCCC1)N1CCC(c2nc3c(nnn3Cc3cccc(F)c3)c(=O)[nH]2)CC1`, the inhibition was 19.3%. Consider `Cc1cc2n(n1)CCCN2C(=O)CCC(=O)Nc1ccc(F)cc1F`, for which the inhibition is -24.2%. For `O=C(c1ccccc1)N1CCC(c2nc3c(nnn3Cc3c(Cl)cccc3Cl)c(=O)[nH]2)CC1`, the inhibition is -14.3%. For the molecule `COc1cccc(N2CCN(C(=O)Nc3ccc4c(c3)NC(=O)CO4)CC2)c1`, the inhibition was 69.6% (active). The figure for `COc1ccc2ncc(S(=O)(=O)c3ccccc3)c(Nc3ccc(F)cc3)c2c1` is 38.4% (active); for `CC(=O)C[n+]1cc(-c2ccc(C)cc2)n2c1CCC2` it is 5.82%. As to `O=C(CCC(=O)N(c1ccccc1)c1ccccc1)Nc1ccccc1`, the inhibition is -16.4%. As for `O=C(Nc1cc(=O)[nH]c2nc(CCc3ccccc3)nn12)c1ccc(F)cc1`, the inhibition is -74.9%. The figure for `Cc1nc(C)n(CC2CCCCN2Cc2ncc(C(C)(C)C)o2)n1` (stereo not given) is -97.5%.

Take `Cc1cc2oc(=O)cc(CN3CCN(Cc4ccccc4)CC3)c2cc1C`: the inhibition was 3.27%. The result for `Fc1ccccc1CNc1nnc(-c2nnc(C3CC3)o2)c2ccccc12` reads 23.3%. The figure for `O=C(NCc1ccc2c(c1)OCO2)c1nc(-c2cccnc2)no1` is 2.73%. On to `CC(C)(C)n1nc(C2CC2)c(Br)c1NC(=O)c1ccccc1F`, for which the inhibition is 35.5% (active).

Turning to `Cc1ccc(-c2noc(-c3cccc(OCC(=O)N(C)C)c3)n2)cc1`, the inhibition is 53.1% (active). The result for `CC(=O)Nc1ccc(S(=O)(=O)N2CCC(CC(=O)NC(C)c3ccccc3)CC2)cc1` (stereo not given) reads 31.5% (active). The figure for `COc1ccc(NC(=O)Cc2noc(-c3cccc(OC)c3)n2)cc1` is -26.6%; for `CC1(C)Cc2nc(-c3ccccc3)nc(SCC(=O)Nc3cccc4ccccc34)c2CO1` it is -6.78%; for `COc1cccc(NS(=O)(=O)c2ccc(-c3coc(C)n3)cc2)c1` it is -18.4%. The figure for `Cc1ccc(N(C)C(=O)C2CCC(=O)N2S(=O)(=O)c2ccccc2)cc1` (stereo not given) is 20.6%; for `CC(=O)N1C[C@H]2C3(CCN(C(=O)c4cc(C)on4)CC3)CC[C@@]2(C(=O)N(C)C)C1` it is 0.149%; for `CC(C)(C)OC(=O)N1CCC2(CC1)NC(=O)C1(CCCCC1)N2` it is 16.4%. For the molecule `CC(C)N(C(=O)CSc1nc2ccc([N+](=O)[O-])cc2s1)C(C)C`, the inhibition was -147%. The result for `O=C(Cn1cccc(-c2nc(-c3ccccc3)no2)c1=O)Nc1ccccc1F` reads -12.8%; that for `CC(C)N1CCN(C(=O)c2n[nH]c3c2CCCC3)CC1`, -5.42%; that for `CNc1cc(C2CCCN2C(=O)c2cc3c([nH]c2=O)CCC3)ccn1` (stereo not given), -20.8%. The figure for `Cc1cc(C)n(-c2ccc(C(=O)Nc3ccccc3C(C)C)nn2)n1` is 34.9% (active); for `COc1ccccc1NC(=O)C1=C(C)Nc2ncnn2C1c1ccc(C)o1` (stereo not given) it is -6.73%. The figure for `O=C(CC1(O)C(=O)N(Cc2cccc3ccccc23)c2ccccc21)c1cccc2ccccc12` (stereo not given) is 2.93%. In the case of `O=c1c2cnc(N3CCOCC3)nc2ccn1CCc1ccccc1`, the inhibition is 12.9%. For the molecule `O=C(Nc1ccccc1F)Nc1nnc2cccc(Cl)n12`, the inhibition is -21.8%. In the case of `COc1cc(Cn2cnc3c([nH]c4ccc(Br)cc43)c2=O)cc(OC)c1`, the inhibition was 57.3% (active). For the molecule `CN(C)C(=O)C1CN(C(=O)c2n[nH]c3c2CCCC3)CC12CCOCC2` (stereo not given), the inhibition was -5.3%.

By inhibition is commonly meant the drop in the measured response relative to a control, in per cent.

(Values after PubChem BioAssay AID1645860 (Buhrlage Lab, Dana-Farber Cancer Institute and Novartis …, 2021).)
